# Source: PubChem BioAssay
# FLuc modulator: inhibits or activates purified firefly luciferase, miR-21 counter-screen. P08659. purified FLuc, Km substrates, luminescence inhibition. Potency, µM (highest dose often 57.5 µM), inactives show top-dose activity change, negative = inhibition, hits mostly inhibitors. 360,000 tested, 6.9% active;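 note: plate controls were vehicle for no effect and reference inhibitor for full effect; nearly all actives have a fitted effect of over 55% in size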
# Target sequence (P08659 whole entry, looked up): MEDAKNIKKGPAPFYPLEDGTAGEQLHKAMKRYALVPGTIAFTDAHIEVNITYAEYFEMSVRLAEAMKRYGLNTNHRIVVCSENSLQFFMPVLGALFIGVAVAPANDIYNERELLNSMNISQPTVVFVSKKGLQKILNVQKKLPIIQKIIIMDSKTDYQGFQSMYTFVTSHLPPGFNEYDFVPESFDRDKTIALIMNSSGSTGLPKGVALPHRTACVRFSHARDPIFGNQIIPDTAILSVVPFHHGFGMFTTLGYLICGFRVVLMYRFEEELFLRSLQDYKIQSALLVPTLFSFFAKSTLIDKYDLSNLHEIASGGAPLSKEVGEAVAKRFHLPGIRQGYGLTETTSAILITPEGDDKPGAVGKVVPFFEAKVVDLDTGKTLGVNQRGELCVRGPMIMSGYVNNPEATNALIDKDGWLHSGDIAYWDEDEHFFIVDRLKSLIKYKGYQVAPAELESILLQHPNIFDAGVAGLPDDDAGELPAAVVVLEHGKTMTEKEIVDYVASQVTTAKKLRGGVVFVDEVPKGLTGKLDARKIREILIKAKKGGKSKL
#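 Purified P. pyralis luciferase, 10 nM final, with Km-level 10 uM D-luciferin and 10 uM ATP in 50 mM Tris acetate pH 7.5, 10 mM Mg acetate, 0.01% Tween-20, 0.05% BSA; 6-point qHTS titration about 60 µM downward; luminescence read.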
# ELG1 genotox: induces genotoxicity in HEK293T cells with luciferase-tagged ELG1; HEK293T ELG1-luciferase reporter, luminescence, 16 h; Potency, µM (highest dose often 46 µM), inactives show at the highest dose activity change, positive = activation, actives largely listed as activators; 330,000 tested, 1.3% active; AID 504466; note: % of control where 0% means no effect; nearly all actives have a fitted effect of over 60% in size
#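 ELG1-luciferase HEK293T cells, 2,000/well; compound pinned in; 16 hr, 37 °C, 5% CO2; ONE-Glo, 30 min RT; luminescence on CCD imager.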
# SMN2 splice up: SMN2 splice variant enhancement; HEK293 SMN2-luciferase splicing reporter, luminescence, 30-36 h; Potency, µM (series often up to 46.1 µM), for inactives: at the top dose activity change, positive = activation, actives largely listed as activators; 210,000 tested, 2.8% active; AID 1458; note: % of control where 0% means no effect; nearly all actives have a fitted effect of over 55% in size
#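 HEK293 cells carry an SMN2 […]–luciferase reporter in which exon 7 inclusion puts luciferase in frame. Cells were plated 10-12 h before compound addition, then incubated 30-36 h at 37C. ONE-Glo luminescence was read; sodium butyrate at 4.5 mM final served as control.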
# NPC1 promoter act: NPC1 promoter activation | Huh7 NPC1 promoter luciferase reporter, 24 h | Potency, µM (series often up to 9.22 µM), without a hit: at the top dose activation, actives largely listed as activators | 320,000 tested, 2.4% active | AID 485313; note: % of control where 0% means no effect; nearly all actives have a fitted effect of over 60% in size
#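 Compounds in DMSO were transferred onto Huh7 NPC1-luciferase reporter cells pre-incubated 2 h; after 24 h at 37 °C, Amplite reagent was dispensed and luminescence recorded 10 min later.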
# Rab9 prom act: activators of Rab9 promoter; Potency, µM (series often up to 9.22 µM), without a hit: top-dose activation, negative = inhibition, actives largely listed as activators; 320,000 tested, 2.8% active; Huh7 Rab9 promoter-luciferase reporter, luminescence, 24 h; AID 485297; note: % of control where 0% means no effect; nearly all actives have a fitted effect of over 60% in size
#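 Using Huh7 cells stably transfected with Rab9 promoter–luciferase, compounds were incubated 24 h at 37 °C, 5% CO2; luciferase luminescence was read 10 min after reagent addition.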
# ELG1 repair inh: ELG1-dependent DNA repair inhibition | HEK293T ELG1-luciferase reporter, luminescence, 16 h; DNA damage induced by 5-fluorouridine | Potency, µM (highest dose often 46.1 µM), inactives show at the top dose activity change, negative = inhibition, usual class: inhibitors | 330,000 tested, 2.3% active; note: % is set by controls: 0 for no effect and ±100 for the full control effect; nearly all actives have a fitted effect of over 55% in size
#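 Quantitative HTS, concentration-response format. 2,000 cells/well co-treated with 5-fluorouridine and compound, 16 hr in 5% CO2 at 37 °C; ONE-Glo luminescence read after 30 min.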
# The depositor's hits bear a star; u = inconclusive; x = no result shown; [ ] = remark or other dose. This is a sample that favours compounds with a hit; in the whole collection about 9.2% have one here. Calls come from the whole dose curve; as a rule, active = well fitted curve in the direction sought with a large enough effect; inconclusive = small, poorly fitted or top-dose-only effect, or another doubt; inactive = no such curve, though single readings can be large; an effect the other way counts as inactive or inconclusive. Potency is the fitted concentration of half-maximal effect.
SMILES,FLuc modulator,ELG1 genotox,SMN2 splice up,NPC1 promoter act,Rab9 prom act,ELG1 repair inh
Cc1ccn2cc(C(=O)Nc3nnc(C)s3)nc2c1,15.1µM*,u,x,u,3.16µM*,u
O=C(Nc1ccc(F)cc1)N1CCOCC1,-2.6%,3.5%,u,-1.2%,-0.3%,4.4%
Brc1ccc2oc(-c3ccn[nH]3)cc2c1,3.01µM*,u,x,2.24µM*,2.51µM*,u
COc1ccc(N2CCN(CC(O)c3c[nH]c4ccc(OC)cc34)CC2C)cc1 (stereo not given),-0.4%,-3.1%,-2.5%,0.4%,-2.9%,23.1µM*
CCOC(=O)C1=C(c2cccc(Oc3ccccc3)c2)NC(=S)NC1C (stereo not given),0.0%,-12.8%,x,0.7%,-8.1%,u
CCOCCCNC(=O)c1ccc2c(=O)n(CCc3ccccc3)c(=O)[nH]c2c1,1.1%,x,0.9%,x,x,x
O=C(Nc1ccc(Cl)cc1)c1ccc2nsnc2c1,u,15.8%,11.2µM*,2.51µM*,3.98µM*,u
Cc1ccc(Oc2ccc(-c3nnc(-c4ccccc4)o3)cc2[N+](=O)[O-])cc1C,-9.8%,-0.5%,-4.8%,-3.1%,-4.2%,-8.0%
Clc1ccccc1Sc1ccc(-c2ccccn2)s1,u,0.0%,x,-2.5%,1.9%,-4.5%
O=C(Nc1nc2ccccc2[nH]1)c1cccc([N+](=O)[O-])c1,u,8.8%,11.2µM*,3.55µM*,1.41µM*,u
CCN1CCN(c2ccc(S(=O)(=O)N3CCOCC3)cc2NC(=O)CCC(C)C)CC1,1.1%,0.0%,x,2.2%,-2.6%,10.8%
COc1cc(NC(=O)[C@@H]2CCCN(S(=O)(=O)c3cccc4cccnc34)C2)cc(OC)c1OC,-3.8%,-9.8%,x,0.6%,-1.2%,u
N=c1c2c(n(Cc3ccc(Cl)cc3)c3c1CCC3)CCC2,-1.0%,-12.5%,-43.2%,-22.7%,-26.4%,2.91µM*
COc1ccc(-c2cc3nc(-c4ccccc4)cc(N4CCC(O)CC4)n3n2)cc1,2.6%,-10.8%,x,-3.4%,1.0%,16.4µM*
CCCN(CCC)C(=O)Cn1nnc2sc(-c3ccccc3)cc2c1=O,-0.5%,x,-5.7%,x,x,x
Cc1cc(Nc2nc3ccccc3[nH]c2=O)n(-c2ccccc2)n1,1.8%,20.6µM*,12.6µM*,-0.3%,0.6%,u
Cc1nc2ccccc2c(=O)n1/N=C/c1ccccc1O,u,14.0%,x,1.9%,1.1%,u
O=C(N/N=C/c1cccc(O)c1)c1ccc2c(c1)OCCO2,1.69µM*,u,x,u,-1.3%,u
CC(C)=CCCC(C)C1CC[C@@]2(C)C3=C(CC[C@@]12C)C1(C)CCC(O)C(C)(C)C1CC3 (stereo not given in full),x,x,-5.6%,x,x,x
Cc1ccc(-c2cc(C(=O)Nc3ccc(S(=O)(=O)Nc4onc(C)c4C)cc3)c3ccccc3n2)cc1,13.5µM*,0.7%,27.2%,-1.8%,3.7%,-9.9%
Cc1ccc(Oc2ccc(NC(=O)c3ccco3)cc2)cc1,26.9µM*,u,2.0%,3.16µM*,u,u
CCCCc1ccc(Nc2ncccc2C#N)cc1,9.53µM*,u,u,u,2.82µM*,u
COc1ccc2nc(SC(C)C(=O)NC3CCCC3)[nH]c2c1 (stereo not given),-1.9%,-0.2%,x,-1.0%,0.0%,3.4%
Cc1nc(Nc2ccccc2Cl)sc1C(=O)Nc1ccccc1,19µM*,7.9%,20.5%,15.7%,-1.0%,4.9%
COc1ccc(CNS(=O)(=O)c2cccc(S(=O)(=O)N3CCOCC3)c2)cc1,2.2%,0.4%,-27.9%,0.2%,1.8%,-9.3%
SMILES,FLuc modulator,ELG1 genotox,SMN2 splice up,NPC1 promoter act,Rab9 prom act,ELG1 repair inh
Cc1c(N=NC2=C(O)CC(C)(C)CC2=O)c(=O)n(-c2ccccc2)n1C,-7.9%,-2.7%,-33.0%,-2.2%,-6.4%,u
O=C(Nc1ccc(F)cc1)c1ccc2ncsc2c1,23.9µM*,u,x,2.24µM*,3.55µM*,u
CN(Cc1cccc(-n2cccn2)c1)C(=O)CCc1nnc(C2CCCCC2)o1,16.9µM*,10.1%,x,11.5%,u,u
CC(=O)NN1C(=O)c2ccc3c4c(ccc(c24)C1=O)C(=O)N(NC(C)=O)C3=O,-6.5%,-3.8%,x,-34.2%,-57.1%,u
COc1cccc(Nc2ccc(Nc3cccc(OC)c3)nn2)c1,19µM*,-1.0%,4.1%,-1.8%,-7.2%,-18.6%
COc1ccc2nc(NC(=O)CSCc3c(C)noc3C)sc2c1,u,u,x,0.7%,13.2%,u
CN1CCC(Oc2ccccc2Sc2ccc(C(F)(F)F)cc2)CC1,0.6%,1.8%,-59.3%,-5.9%,-0.4%,-4.5%
Cc1ccc(S(=O)(=O)Oc2ccccc2N2C(=O)C3C4CCC(C4)C3C2=O)cc1 (stereo not given),4.8%,0.5%,x,-3.2%,-6.8%,16.8%
COC(=O)c1sc(NC(=O)c2ccc(Cn3cc(Cl)cn3)o2)c(C#N)c1C,21.3µM*,-14.3%,-14.1%,0.6%,-0.7%,u
COC(=O)/C=c1/sc2nc3ccccc3n2c1=O,u,-1.6%,u,-3.9%,1.0%,-0.3%
Cc1ccc(NC(=O)CCSc2nc(-c3ccco3)cc(C(F)(F)F)n2)cc1F,-0.8%,x,-0.7%,x,x,x
O=C(Nc1ccc(F)cc1F)c1cc2ccccc2oc1=O,0.757µM*,4.61µM*,x,2µM*,1.78µM*,u
Cc1c(C(=O)N(C)C)sc2nc(-c3ccccn3)[nH]c(=O)c12,u,u,17.0%,11.1%,u,u
CCCN1C2CCCC1CC(NC(=O)C1CCCCC1)C2 (stereo not given),1.8%,-1.3%,5.5%,-4.7%,-6.9%,-2.1%
Cc1[nH]c2ccccc2c1/C=N\NC(=O)CNc1ccc2c(c1)OCO2,10.7µM*,0.2%,-7.6%,1.5%,-5.7%,2.6%
Cc1ccc(-c2cc(C(=O)NCc3ccco3)c3ccccc3n2)s1,12µM*,-4.0%,-14.4%,1.3%,5.3%,-12.6%
COc1ccc(CCNC(=O)CN(c2ccc(OC)c(OC)c2)S(=O)(=O)c2ccc(C)cc2)cc1,2.7%,-0.1%,x,6.0%,7.9%,-3.0%
COc1ccc2[nH]cc(C(O)CN3CCN(c4ccccc4)CC3)c2c1 (stereo not given),-1.3%,-2.0%,x,0.8%,2.6%,-20.8%
C/C(CC(=O)Nc1ccc2c(c1)OCCO2)=N\NC(=O)COc1ccccc1,u,6.6%,x,-3.2%,1.4%,u
CC(=O)Nc1ccc(N/C(=N\S(=O)(=O)c2ccccc2)c2ccccc2)cc1,2.3%,-1.9%,x,-1.0%,9.2%,-16.3%
O=C(Nc1nc2ccccc2s1)c1ccccc1[N+](=O)[O-],16.9µM*,u,x,u,u,u
CC(C)c1ccc(N2CC(C)(C)C2=O)cc1,u,0.8%,12.2%,-0.6%,0.8%,19.0%
